Compound activity as filed in PubChem.
A selection: hits, their analogues and other compounds. The true share with any hit is near 4.2%.
TIM10 inh = growth inhibitors of isogenic TIM10 control yeast, primary screen, counter-screen for tim10-1 yeast inhibitor project, luminescence, uHTS. 1.4% of 330,000 active. inhibition, % at 10 µM. AID 463195, 2010. S. cerevisiae TIM10 strain growth, BacTiter-Glo luminescence, 24 h;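 active = inhibition of 40% or more at the single tested concentration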;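 note: wild-type TIM10 isogenic control strain grown at permissive 25 °C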
NALP3 yeast inh = NALP3 inflammasome inhibitors in reconstituted yeast, primary screen, luminescence, uHTS; 0.39% of 330,000 active; inhibition, % at 10 µM; AID 2825, 2010; Yeast reconstituted NLRP3/ASC/caspase-1, beta-gal luminescence, 24 h;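 active = inhibition of 50% or more; inactive = inhibition below 50%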
tim10-1 inh = growth inhibitors of tim10-1 mutant yeast, primary screen, luminescence, uHTS; S. cerevisiae tim10-1 ts strain growth, BacTiter-Glo, 24 h; inhibition, % at 20 µM; 2.2% of 330,000 active; AID 463190, 2010;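 active = inhibition of at least 40%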;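 note: mutant grown at 25 °C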
V-ATPase pHluor = regulators of yeast V-ATPase proton pumping, primary screen, pHLuorin cytosolic pH fluorescence | S. cerevisiae | response, % at 10 µM | 0.37% of 350,000 active | AID 504577, 2011; in the data active = response mostly above about 7.3%, no sharp cut-off; inactive = mostly below about 5.4%; note: actives read high
NALP1 yeast inh = NALP1 inflammasome inhibitors in reconstituted yeast, colorimetric, S. cerevisiae, triplicate retest. S. cerevisiae NALP1/ASC/caspase-1 growth, X-gal OD620, 72 h. 0.61% of 280,000 active. inhibition, % at 10 µM; in the data active = inhibition mostly above about 24%, no sharp cut-off; inactive = mostly below about 32%
tim23-1 inh = growth inhibitors of tim23-1 mutant yeast, primary screen, luminescence, uHTS; inhibition, % at 20 µM; 1.3% of 330,000 active; AID 463212, 2010; S. cerevisiae tim23-1 growth, BacTiter-Glo luminescence, 24 h;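 active = growth inhibition of the mutant yeast at or above 50%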;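 note: temperature-sensitive mutant grown at 25 °C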
TIM10 conf = growth inhibitors of wild-type TIM10 yeast, confirmation, counter-screen for tim10-1 synthetic lethality project, single concentration, luminescence, S. cerevisiae. shares compounds with TIM10 inh. S. cerevisiae tim10 strain growth, BacTiter-Glo luminescence, 24 h. inhibition, % at 10 µM. 63% of 4,600 active. AID 463215, 2010;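 active = inhibition of yeast growth at or above a set limit in either of two replicates at 10 µM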; note: this counterscreen used the strain with wild-type TIM10
Hits are given with their value; - = inactive; . = no result given.

SMILES	TIM10 inh	NALP3 yeast inh	tim10-1 inh	V-ATPase pHluor	NALP1 yeast inh	tim23-1 inh	TIM10 conf
Cc1ccc(S(=O)(=O)Cc2cc(F)c([N+](=O)[O-])cc2[N+](=O)[O-])cc1	89	-	-	-	47	-	68
Cc1c(NS(=O)(=O)c2cc(C(=O)N(C)Cc3ccccc3)ccc2Cl)c(=O)n(-c2ccccc2)n1C	-	-	-	-	.	-	.
COc1ccc2[nH]c(=O)c3c(c2c1)OC(C)(C)C=C3	-	-	-	-	-	-	.
Cc1cccc(COc2ccc(/C=N/NC(=O)c3nnn(-c4nonc4N)c3CN3CCCCC3)cc2)c1	42	-	-	-	-	-	-
Cc1ccc(C(=O)N2CC3(C(C)C)CN(C(=O)c4ccc(C)cc4)CC(C(C)C)(C2)C3=O)cc1	44	-	-	-	-	-	-
CN1CCOCCOc2ccccc2OCCOCC1	58	-	-	-	.	-	-
COC(=O)c1cccc(NC(=O)/C=C/c2ccc([N+](=O)[O-])cc2)c1	-	-	-	-	-	-	.
CCCCn1c(N)c(N(Cc2ccccc2)C(=O)COc2ccccc2F)c(=O)[nH]c1=O	-	-	-	-	.	-	.
CC(C)(C)c1cc(NC(=O)Nc2ccc(Cl)cc2Cl)no1	42	-	-	-	.	-	43
CC(Sc1ncccn1)C(=O)N1CCc2ccccc21 (stereo not drawn)	-	-	-	-	.	-	.
COc1ccc(-c2cc3ccccc3n2CC(O)Cn2nc(C)cc2C)cc1 (stereo not drawn)	41	-	-	-	-	-	35
CCc1ccc2[nH]c(=O)c(C(c3nnnn3Cc3ccco3)N3CCC(C)CC3)cc2c1 (stereo not drawn)	41	-	-	-	-	-	-
Nc1cc(S(=O)(=O)N2CCCCC2)ccc1Oc1ccc(Cl)cc1	-	-	-	-	-	-	.
CCC(C(=O)Nc1ccc(S(=O)(=O)N2CCN(C)CC2)cc1)c1ccccc1 (stereo not drawn)	-	-	-	-	-	-	.
S=C(NCCc1ccccc1)Nc1ccc(Cl)cc1Cl	49	-	-	-	-	-	49
CCOc1ccc2nc(NC(=O)CN3C(=O)C4CCCCC4C3=O)sc2c1 (stereo not drawn)	-	-	-	-	.	-	.
CC(NC(=S)Nc1cccc(C(F)(F)F)c1)C(C)(C)C (stereo not drawn)	45	-	-	-	-	-	-
Cc1cc(-c2ccccc2)nc(N/N=C/c2ccco2)n1	45	-	-	-	-	-	37
C[C@@H]1CC2OC(=O)[C@@]3(C)C(=O)CC[C@@](C)(C23)[C@@]1(O)CCc1ccoc1 (stereo partly drawn)	-	-	-	-	-	-	.
O=C(NC(=S)Nc1ccc(S(=O)(=O)NC2CCCCC2)cc1)c1cccs1	41	-	-	-	-	-	38
Cc1[nH]c2ccccc2c1/C=N/Nc1nc(Nc2ccc(F)cc2)nc(N2CCOCC2)n1	53	-	-	-	-	-	34
O=C1NC(=S)N(c2cccc(Cl)c2)C12CCCCC2	44	-	-	-	-	-	-
Fc1cccc(NC(=S)NCc2ccc(Cl)cc2)c1	-	-	-	-	-	-	.
CCN(C(=O)COC(=O)/C=C/c1cccc([N+](=O)[O-])c1)c1ccccc1	-	-	-	-	-	-	.
CC(C)c1ccc(NC(=O)C(c2ccc3c(c2)OCO3)N2CCCCC2)cc1 (stereo not drawn)	-	-	-	-	-	-	.
SMILES	TIM10 inh	NALP3 yeast inh	tim10-1 inh	V-ATPase pHluor	NALP1 yeast inh	tim23-1 inh	TIM10 conf
Cc1cccc(OCCCCc2c(C)n[nH]c2C)c1	40	-	-	-	-	-	39
COc1cc(OC)c(NC(=O)C2CCN(S(=O)(=O)c3ccc4c(c3)CC(C)N4C(C)=O)CC2)cc1Cl (stereo not drawn)	-	-	-	-	-	-	.
CC(C)CN1C(=O)C(=O)N(CC(=O)Nc2cc(Cl)ccc2Oc2ccccc2)C1=O	43	-	-	-	-	-	39
O=[N+]([O-])c1ccc(/C=N/Nc2ccnc3cc(Cl)ccc23)o1	64	-	-	-	-	-	71
CC(C)(C)c1cc(NC(=O)Nc2ccc(Br)cc2Cl)no1	42	-	-	-	-	-	41
CCCCNc1c(-c2ccc(SC3CCCCC3)cc2)nc2ccccn12	-	-	-	-	.	-	.
Cc1ccc2nc(Cl)c(CN(C(=O)c3cnccn3)C3CCCCC3)cc2c1	41	-	-	-	-	-	28
CCn1c(C)cc(/C=C2/SC(=S)NC2=O)c1C	44	-	-	-	-	-	-
CCn1nc(C)c(/C=N/NC(=S)Nc2ccc(Cl)cc2Cl)c1C	42	-	-	-	-	-	-
COc1cc(NC(=O)c2ccc([N+](=O)[O-])cc2)ccc1NC(=O)C(C)C	-	-	-	-	-	-	.
Cc1noc(C)c1COc1ccc(C(=O)OCC(=O)N2CC3(C)CC2CC(C)(C)C3)cc1 (stereo not drawn)	44	-	-	-	-	-	31
Cn1c(SC(C(=O)Nc2ccc(F)cc2)c2ccccc2)nc2ccccc21 (stereo not drawn)	46	-	-	-	-	-	43
O=C(Nc1cccc(Cl)c1)c1cccc(Oc2ccc([N+](=O)[O-])cc2Cl)c1	-	-	-	-	-	-	.
CC(=O)Nc1cc(C(=O)N2CCc3ccccc3C2)ccc1Sc1ccc(Cl)cc1	42	-	-	-	-	-	-
CCNC(=O)CSc1nnc(-c2ccccc2Br)n1-c1cccc(C(F)(F)F)c1	47	-	-	-	-	-	-
COc1cccc(/C=N/NC(=O)c2cnccn2)c1O	95	-	-	-	-	-	-
COc1cc(/C=C(\C#N)c2nc3ccccc3o2)ccc1O	-	-	-	-	-	-	.
Cc1cc(NC(=O)Nc2ccccc2Cl)no1	-	-	-	-	-	-	.
CCN1C(=O)/C(=C/N(C)c2ccccc2)OC1=S	-	-	-	-	-	-	.
Cc1ccc2c(c1)COc1c3ccc(C(=O)N4CCCCC4)cc3nn1-2	-	-	-	-	-	-	.
COc1ccc(NC(=O)/C(C#N)=C/c2ccc(Sc3nncn3C)c([N+](=O)[O-])c2)cc1	54	-	-	-	-	-	-
CC(=O)Oc1ccc(/C=N/NC(=S)Nc2ccccc2)cc1	41	-	-	-	-	-	-
S=C(NCc1ccco1)Nc1cccc(Cl)c1Cl	41	-	-	-	.	-	-
CC1=CC(C)(C)NC(=S)N1c1cc(C)cc(C)c1	45	-	-	-	-	-	-
Cc1cc(C(=O)NCC(=O)OC(C)C(=O)N2CCOCC2)ccc1[N+](=O)[O-] (stereo not drawn)	-	-	-	-	.	-	.
COc1ccc(C/C(N)=N/OC(=O)Cc2ccccc2)cc1	52	-	-	-	-	-	-
